Experiment [1] has as its target T1, Rhodopsin kinase GRK7 (Homo sapiens) (UniProt Q8WTQ7).
T1 sequence (whole entry): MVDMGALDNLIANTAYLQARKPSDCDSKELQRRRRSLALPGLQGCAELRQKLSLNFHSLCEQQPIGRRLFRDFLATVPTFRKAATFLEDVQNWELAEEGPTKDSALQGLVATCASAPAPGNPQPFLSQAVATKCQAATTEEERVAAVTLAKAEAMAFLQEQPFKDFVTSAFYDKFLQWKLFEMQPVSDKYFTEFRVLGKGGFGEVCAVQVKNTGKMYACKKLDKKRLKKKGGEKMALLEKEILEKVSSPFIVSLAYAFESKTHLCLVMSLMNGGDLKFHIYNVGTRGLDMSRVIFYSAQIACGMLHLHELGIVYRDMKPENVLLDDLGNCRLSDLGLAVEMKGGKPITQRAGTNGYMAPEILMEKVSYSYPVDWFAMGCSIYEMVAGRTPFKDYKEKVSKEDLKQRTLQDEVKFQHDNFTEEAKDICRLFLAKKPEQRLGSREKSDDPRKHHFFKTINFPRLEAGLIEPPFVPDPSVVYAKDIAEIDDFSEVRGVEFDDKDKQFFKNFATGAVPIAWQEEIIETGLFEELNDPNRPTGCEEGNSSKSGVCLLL
The note with it: at 10 µM.

Experiment [2] has as its target Glycogen synthase kinase-3 alpha (Homo sapiens) (UniProt P49840). The following applies: at 1 µM.
For experiment [3] the target is unchanged. The note with it: at 10 µM.
The target in experiment [4] is Homeodomain-interacting protein kinase 1 (Homo sapiens) (UniProt Q86Z02). The note with it: at 10 µM.
Homeodomain-interacting protein kinase 1 (Homo sapiens), sequence (Q86Z02 whole entry, looked up): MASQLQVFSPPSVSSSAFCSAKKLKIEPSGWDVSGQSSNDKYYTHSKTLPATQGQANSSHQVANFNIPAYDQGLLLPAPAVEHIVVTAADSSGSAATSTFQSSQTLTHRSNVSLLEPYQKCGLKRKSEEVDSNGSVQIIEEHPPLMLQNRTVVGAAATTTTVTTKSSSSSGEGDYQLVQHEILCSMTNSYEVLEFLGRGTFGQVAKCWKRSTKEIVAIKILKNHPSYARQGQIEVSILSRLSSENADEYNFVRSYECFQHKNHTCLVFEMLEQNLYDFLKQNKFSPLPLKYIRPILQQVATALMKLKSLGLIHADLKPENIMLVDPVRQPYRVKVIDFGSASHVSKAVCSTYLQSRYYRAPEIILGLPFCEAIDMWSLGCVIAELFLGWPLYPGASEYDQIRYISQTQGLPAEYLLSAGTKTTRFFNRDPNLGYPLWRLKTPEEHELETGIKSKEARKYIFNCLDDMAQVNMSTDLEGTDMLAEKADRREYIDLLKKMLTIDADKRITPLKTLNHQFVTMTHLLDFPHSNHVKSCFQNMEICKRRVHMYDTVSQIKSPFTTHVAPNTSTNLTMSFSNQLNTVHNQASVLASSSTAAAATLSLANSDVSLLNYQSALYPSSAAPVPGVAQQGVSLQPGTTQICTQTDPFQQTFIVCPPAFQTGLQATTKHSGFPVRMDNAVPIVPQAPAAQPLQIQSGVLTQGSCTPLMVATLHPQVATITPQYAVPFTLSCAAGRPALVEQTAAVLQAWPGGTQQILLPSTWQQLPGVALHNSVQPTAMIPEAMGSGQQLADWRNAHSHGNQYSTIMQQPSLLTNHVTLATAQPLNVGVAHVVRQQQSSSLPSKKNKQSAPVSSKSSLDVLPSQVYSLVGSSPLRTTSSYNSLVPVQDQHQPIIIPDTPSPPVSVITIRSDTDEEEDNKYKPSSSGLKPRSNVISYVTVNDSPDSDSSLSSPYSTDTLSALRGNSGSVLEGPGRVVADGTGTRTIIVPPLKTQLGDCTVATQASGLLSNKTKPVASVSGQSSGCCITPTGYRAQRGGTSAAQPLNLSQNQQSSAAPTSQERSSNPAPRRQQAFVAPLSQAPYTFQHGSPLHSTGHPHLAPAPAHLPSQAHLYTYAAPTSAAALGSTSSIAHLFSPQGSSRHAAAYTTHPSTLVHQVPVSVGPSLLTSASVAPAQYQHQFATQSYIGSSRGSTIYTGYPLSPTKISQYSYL
Experiment [5] deals with Homeodomain-interacting protein kinase 2 (Homo sapiens) (UniProt Q9H2X6). The following applies: at 1 µM.
Homeodomain-interacting protein kinase 2 (Homo sapiens), sequence (Q9H2X6 whole entry, looked up): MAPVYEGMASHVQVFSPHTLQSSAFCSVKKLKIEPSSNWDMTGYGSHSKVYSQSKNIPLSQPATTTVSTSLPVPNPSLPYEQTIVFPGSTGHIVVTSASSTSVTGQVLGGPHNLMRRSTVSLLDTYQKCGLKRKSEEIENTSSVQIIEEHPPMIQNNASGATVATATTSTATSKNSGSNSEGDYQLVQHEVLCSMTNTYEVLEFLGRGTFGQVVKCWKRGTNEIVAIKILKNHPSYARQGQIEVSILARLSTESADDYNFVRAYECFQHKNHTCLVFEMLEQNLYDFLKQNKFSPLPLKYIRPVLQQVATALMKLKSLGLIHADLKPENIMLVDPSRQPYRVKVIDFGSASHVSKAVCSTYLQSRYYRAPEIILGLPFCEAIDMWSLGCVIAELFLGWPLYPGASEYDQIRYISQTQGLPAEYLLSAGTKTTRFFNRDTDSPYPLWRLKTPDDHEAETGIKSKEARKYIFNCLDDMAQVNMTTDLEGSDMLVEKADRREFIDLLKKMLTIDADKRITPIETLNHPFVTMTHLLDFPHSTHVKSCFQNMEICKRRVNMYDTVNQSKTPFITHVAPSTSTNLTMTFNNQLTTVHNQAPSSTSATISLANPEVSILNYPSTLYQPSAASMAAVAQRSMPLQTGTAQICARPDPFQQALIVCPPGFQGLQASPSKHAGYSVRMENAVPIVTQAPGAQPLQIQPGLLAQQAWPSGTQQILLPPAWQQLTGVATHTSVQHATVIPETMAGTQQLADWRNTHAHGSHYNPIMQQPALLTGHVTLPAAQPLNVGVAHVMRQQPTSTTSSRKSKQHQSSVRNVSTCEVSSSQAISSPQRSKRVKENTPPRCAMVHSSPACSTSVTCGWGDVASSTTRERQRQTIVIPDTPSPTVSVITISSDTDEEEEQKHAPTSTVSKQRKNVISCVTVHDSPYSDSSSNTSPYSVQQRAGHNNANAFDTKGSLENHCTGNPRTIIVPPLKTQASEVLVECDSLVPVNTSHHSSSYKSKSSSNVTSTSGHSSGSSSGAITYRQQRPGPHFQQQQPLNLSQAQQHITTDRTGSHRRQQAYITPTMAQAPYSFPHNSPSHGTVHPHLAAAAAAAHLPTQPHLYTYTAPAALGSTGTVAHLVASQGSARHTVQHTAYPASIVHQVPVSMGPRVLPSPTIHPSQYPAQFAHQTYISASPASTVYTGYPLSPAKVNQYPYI
Experiment [6] has the same target. The note with it: at 10 µM.
The target of experiment [7] is Glycogen synthase kinase-3 beta (Homo sapiens) (UniProt P49841). The note with it: at 1 µM.
Glycogen synthase kinase-3 beta (Homo sapiens), sequence (P49841 whole entry, looked up): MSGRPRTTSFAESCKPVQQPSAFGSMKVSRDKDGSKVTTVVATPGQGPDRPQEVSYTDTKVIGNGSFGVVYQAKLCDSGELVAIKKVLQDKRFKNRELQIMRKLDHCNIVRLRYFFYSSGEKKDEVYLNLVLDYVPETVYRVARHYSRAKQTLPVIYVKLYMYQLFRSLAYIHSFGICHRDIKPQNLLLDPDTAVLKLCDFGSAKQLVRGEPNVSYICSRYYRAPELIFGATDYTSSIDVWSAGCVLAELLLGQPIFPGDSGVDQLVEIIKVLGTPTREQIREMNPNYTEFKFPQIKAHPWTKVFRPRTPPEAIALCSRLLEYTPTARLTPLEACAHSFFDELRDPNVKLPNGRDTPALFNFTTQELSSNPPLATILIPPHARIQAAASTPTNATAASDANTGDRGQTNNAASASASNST
For experiment [8] the target is unchanged. The note with it: at 10 µM.
Experiment [9] has as its target Homeodomain-interacting protein kinase 1 (Homo sapiens) (UniProt Q86Z02). The following applies: at 1 µM.
The target in experiment [10] is Homeodomain-interacting protein kinase 3 (Homo sapiens) (UniProt Q9H422). The following applies: at 1 µM.
Homeodomain-interacting protein kinase 3 (Homo sapiens), sequence (Q9H422 whole entry, looked up): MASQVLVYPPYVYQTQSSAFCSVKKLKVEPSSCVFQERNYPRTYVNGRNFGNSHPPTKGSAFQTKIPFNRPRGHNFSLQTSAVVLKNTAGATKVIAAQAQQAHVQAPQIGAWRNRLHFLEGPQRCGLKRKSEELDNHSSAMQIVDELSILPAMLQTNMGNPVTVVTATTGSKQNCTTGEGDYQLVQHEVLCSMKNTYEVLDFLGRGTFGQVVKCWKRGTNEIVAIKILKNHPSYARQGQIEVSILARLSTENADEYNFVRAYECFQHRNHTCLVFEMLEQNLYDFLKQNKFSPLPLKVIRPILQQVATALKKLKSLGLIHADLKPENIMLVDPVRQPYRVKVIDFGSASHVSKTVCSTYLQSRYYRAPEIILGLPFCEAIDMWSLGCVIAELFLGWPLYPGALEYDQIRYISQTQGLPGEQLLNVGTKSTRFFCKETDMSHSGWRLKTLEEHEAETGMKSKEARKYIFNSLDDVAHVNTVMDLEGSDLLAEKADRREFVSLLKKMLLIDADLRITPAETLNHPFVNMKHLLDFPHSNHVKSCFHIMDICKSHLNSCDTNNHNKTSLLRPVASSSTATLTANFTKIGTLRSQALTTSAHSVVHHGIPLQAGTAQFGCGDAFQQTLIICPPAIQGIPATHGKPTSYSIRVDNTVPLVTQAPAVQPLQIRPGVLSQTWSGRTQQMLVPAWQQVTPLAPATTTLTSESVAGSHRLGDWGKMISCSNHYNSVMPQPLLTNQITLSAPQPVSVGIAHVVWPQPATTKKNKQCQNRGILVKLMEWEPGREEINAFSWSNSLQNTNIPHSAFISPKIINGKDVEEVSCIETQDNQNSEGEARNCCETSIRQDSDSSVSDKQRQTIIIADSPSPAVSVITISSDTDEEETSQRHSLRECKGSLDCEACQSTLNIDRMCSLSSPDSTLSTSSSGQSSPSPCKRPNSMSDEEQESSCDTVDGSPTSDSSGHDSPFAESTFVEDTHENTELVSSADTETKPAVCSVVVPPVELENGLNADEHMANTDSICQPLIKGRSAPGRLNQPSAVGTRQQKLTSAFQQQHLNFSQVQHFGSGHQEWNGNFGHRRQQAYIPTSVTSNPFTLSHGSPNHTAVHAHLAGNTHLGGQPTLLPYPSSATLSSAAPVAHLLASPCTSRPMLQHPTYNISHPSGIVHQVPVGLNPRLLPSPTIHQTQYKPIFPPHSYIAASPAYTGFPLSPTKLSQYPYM

Glycogen synthase kinase-3 alpha (Homo sapiens), sequence (P49840 2-483 limits assumed): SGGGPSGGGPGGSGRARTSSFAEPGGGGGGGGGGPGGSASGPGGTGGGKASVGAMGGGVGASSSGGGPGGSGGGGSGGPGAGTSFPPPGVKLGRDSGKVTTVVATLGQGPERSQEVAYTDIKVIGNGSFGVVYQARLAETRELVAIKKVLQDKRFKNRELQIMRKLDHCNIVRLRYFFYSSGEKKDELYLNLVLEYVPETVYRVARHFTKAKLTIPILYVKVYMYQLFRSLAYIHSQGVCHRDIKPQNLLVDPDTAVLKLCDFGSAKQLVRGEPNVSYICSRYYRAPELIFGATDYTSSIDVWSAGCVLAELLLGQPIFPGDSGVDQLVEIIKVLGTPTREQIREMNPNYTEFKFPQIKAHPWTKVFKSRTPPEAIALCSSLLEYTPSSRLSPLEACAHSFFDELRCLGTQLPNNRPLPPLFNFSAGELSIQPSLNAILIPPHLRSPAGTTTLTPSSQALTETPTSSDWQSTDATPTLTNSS

Regarding `CC(C)[C@H](CO)Nc1nc(Nc2cc(N)cc(Cl)c2)c2ncn(C(C)C)c2n1`, the residual activity stood at 10% in experiment [1]; 80% in [2]; 28% in [3]; 60% in experiment [4]; 86% in experiment [5]; 32% in experiment [6].
`CC(C)(C)n1nc(Cc2cccc3ccccc23)c2c(N)ncnc21`: the residual activity stood at 56% in [1]; 116% in experiment [2]; 130% in experiment [3]; 103% in experiment [7]; 65% in experiment [8]; 95% in experiment [9]. The residual activity in [4] was 107%; in experiment [5], 101%; in experiment [6], 110%; in experiment [10] it was 93%.
Take `Nc1nc(Nc2ccc(S(N)(=O)=O)cc2)nn1C(=O)c1c(F)cccc1F`: the residual activity in experiment [1] turned out to be 6%; in [2], 11%; in experiment [3], 4%; in experiment [7], 23%; in experiment [8] it was 3%; in experiment [9], 75%. Besides, the residual activity in experiment [4] was 18%; in [5] it was 48%; in [6], 6%.
Consider `COc1cc2c(cc1OC)-c1n[nH]c(Nc3cccc(F)c3)c1C2`, for which the residual activity in experiment [1] turned out to be 80%; in experiment [2], 115%; in [3] it was 108%; in [8], 75%.
As for `O=C(c1cc2cc(O)ccc2[nH]1)c1cc2cc(O)ccc2[nH]1`, the residual activity in experiment [1] came to 54%; in experiment [3], 26%; in [7] it was 59%; in [8], 20%; in experiment [5], 83%; in experiment [6], 28%. In addition, the residual activity in [10] came out at 76%.
Regarding `CC(C)c1nn(-c2c(Cl)cccc2Cl)c2nc(Cc3ccc(OCCO)cc3)[nH]c(=O)c12`, the residual activity amounted to 80% in experiment [1]; 66% in experiment [2]; 13% in [3]; 51% in experiment [7]; 45% in [8]; 104% in [9]. Besides, the residual activity was determined as 98% in experiment [4], 99% in experiment [5], 89% in experiment [6] and 107% in experiment [10].
For `Cc1cc(C)c(/C=C2\C(=O)Nc3ccccc32)[nH]1`, the residual activity in [1] was found to be 60%; in [2] it was 106%; in experiment [3], 124%; in [5], 80%; in experiment [6], 39%.
Turning to `CN(C)S(=O)(=O)c1ccc2c(c1)/C(=C/c1cc3c([nH]1)CCCC3)C(=O)N2`, the residual activity in experiment [1] stood at 78%; in experiment [2], 97%; in [3], 94%; in experiment [7] it was 112%; in [8], 94%; in experiment [5] it was 97%. Further, the residual activity in experiment [6] amounted to 90%; in experiment [10], 99%.
As to `CN([C@@H](Cc1ccc(OS(=O)(=O)c2cccc3cnccc23)cc1)C(=O)N1CCN(c2ccccc2)CC1)S(=O)(=O)c1cccc2cnccc12`, the residual activity in experiment [1] turned out to be 85%.
As to `O=C1Nc2ccc(Cl)cc2/C1=C/c1cc(Cl)c(O)c(Cl)c1`, the residual activity in experiment [1] was 79%; in [2], 75%; in [3], 30%; in [7], 84%; in experiment [8], 44%; in experiment [9], 93%. Also, the residual activity in experiment [4] was 88%; in experiment [5] it was 76%; in [6], 22%; in experiment [10] it was 79%.
Consider `COc1cc2nccc(Oc3ccc(NC(=S)NC(=O)c4ccccc4C)cc3)c2cc1OC`, for which the residual activity in [1] worked out at 84%; in experiment [2] it was 120%; in experiment [3], 147%; in experiment [7], 86%; in experiment [8], 99%; in experiment [9], 93%. Moreover, the residual activity in [5] is 100%; in experiment [6], 91%; in experiment [10], 88%.
As for `O=C1NC(=O)C(c2c[nH]c3ccccc23)=C1c1c[nH]c2ccccc12`, the residual activity in experiment [1] amounted to 20%; in experiment [2], 19%; in experiment [3], 4%; in experiment [7], 31%; in experiment [8], 6%; in [5], 76%. Moreover, the residual activity in experiment [6] is 15%.
Regarding `O=c1cc(N2CCOCC2)oc2c(-c3ccccc3)cccc12`, in [1], the residual activity was found to be 81%.
For the compound `O=C1NC(=O)c2c1c1c3ccccc3[nH]c1n1cncc21`, the residual activity is 76% in experiment [1]; 7% in [2]; 4% in [3]; 26% in experiment [7]; 29% in experiment [8]; 77% in experiment [9]. In addition, the residual activity turned out to be 58% in experiment [4], 30% in experiment [5], 13% in experiment [6] and 61% in [10].
For the compound `Nc1ncnc2c1cnn2-c1ccccc1`, the residual activity came to 94% in experiment [1]; 140% in experiment [3]; 84% in [7]; 101% in experiment [5]; 95% in experiment [6]; 99% in [10].
In the case of `O=C1Nc2ccccc2/C1=C\c1c(Cl)[nH]c2ccccc12`, the residual activity in [1] amounted to 87%; in [7], 141%; in [8] it was 80%.
For `NC(=O)Nc1sc(-c2ccc(F)cc2)cc1C(N)=O`, the residual activity in [1] came out at 19%; in [2] it was 64%; in experiment [3], 29%; in experiment [9] it was 106%; in [4] it was 87%; in experiment [5], 94%. Besides, the residual activity in [6] turned out to be 67%; in [10] it was 100%.
Regarding `O=C(CCCc1ccc(-c2ccccc2F)cc1)Nc1ccc(O)cc1`, the residual activity in experiment [1] is 86%; in [3] it was 84%; in [7] it was 102%; in [8], 79%; in experiment [9], 108%; in experiment [4], 104%. Besides, the residual activity in experiment [5] is 111%; in [6], 105%; in [10], 103%.
Turning to `O=C(NC(NC(=S)Nc1ccc(F)c([N+](=O)[O-])c1)C(Cl)(Cl)Cl)C(c1ccccc1)c1ccccc1` (centres undefined), the residual activity in [1] amounted to 98%; in experiment [3], 89%; in experiment [9], 99%; in experiment [4], 93%; in experiment [5] it was 104%; in [6] it was 77%. Further, the residual activity in experiment [10] came out at 96%.
As to `Cn1c2ccccc2c2c3c(c4c5ccccc5n(CCC#N)c4c21)CNC3=O`, the residual activity in [1] turned out to be 34%; in [2] it was 20%; in [3] it was 19%; in experiment [7], 15%; in experiment [8], 26%; in experiment [5] it was 20%. In experiment [6], the residual activity was determined as 11%.
For the compound `CCCCc1c(-c2ccc(OC)cc2)[nH]c2nccnc12`, the residual activity in [1] came out at 92%; in experiment [2] it was 46%; in experiment [3], 41%; in experiment [7], 52%; in experiment [8], 71%; in [6] it was 90%. Also, the residual activity in experiment [10] turned out to be 106%.
`Oc1cccc(-c2nc(N3CCOCC3)c3oc4ncccc4c3n2)c1`: the residual activity was determined as 94% in [1]; 127% in experiment [3]; 84% in [5]; 89% in experiment [6]; 93% in [10].
Regarding `CCCCc1c(-c2ccc(O)cc2)[nH]c2nccnc12`, the residual activity in experiment [1] is 87%; in experiment [2] it was 62%; in [3], 20%; in [7], 79%; in [8] it was 73%; in experiment [6] it was 62%.
On to `O=C1NC(=O)C(c2cn(CCCn3ccnc3)c3ccccc23)=C1Nc1ccccc1`, for which the residual activity in [1] is 22%; in experiment [2], 14%; in experiment [3], 1%; in experiment [7], 14%; in [8] it was 3%.
As for `O=C(c1ccccc1)c1ccc(N2CCOCC2)cc1O`, the residual activity in experiment [1] came out at 95%; in experiment [2], 91%; in experiment [3], 121%; in experiment [7] it was 96%; in experiment [8], 87%; in [9], 98%. Besides, the residual activity in experiment [4] stood at 97%; in [5], 97%; in [6], 94%; in [10], 87%.
With `O=c1cc(N2CCOCC2)oc2c1ccc1ccccc12`, the residual activity in [1] amounted to 87%; in experiment [3], 80%; in experiment [7] it was 101%; in experiment [8], 73%; in experiment [9], 90%; in [4] it was 50%. The residual activity stood at 70% in [5], 22% in experiment [6] and 71% in [10].

By residual activity is commonly meant the signal under treatment as a percentage of the control signal.
